# Measured values published in PubChem BioAssay (NCATS).
# The source made the active and inactive calls. Calls come from the whole dose curve. Residues, ends and D or L forms follow the SMILES beside them. *: point of attachment. Cbz = O=C(OCc1ccccc1)*
# Experiment: qHTS drug screen for cell cycle checkpoint inhibitors in PARPi-resistant BRCA-mutant ovarian cancer cell lines. (AID 1963452)
# Settings: PEO1/OlaR viability, CellTiter-Glo luminescence, 96 h; for Z-AUC: stronger effect = lower value
# Outline: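 PEO1, PEO4 and PEO1/OlaR ovarian cancer cells, 600 per well, exposed 96 h at 37C to a dilution series. Viability read by CellTiter-Glo luminescence, normalized to DMSO and empty wells; activity summarized as Z-AUC.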
# [1] = measured here: PEO1 parental Z-AUC
# Potency is the fitted concentration of half-maximal effect.
SMILES,Potency,Z-AUC [1],Z-AUC (measured here: PEO4 Z-AUC),Z-AUC
COc1cccc2c1C(=O)c1c(O)c3c(c(O)c1C2=O)C[C@@](O)(C(=O)CO)C[C@@H]3O[C@H]1C[C@H](N)[C@@H](O)[C@H](C)O1,219 nM (active),-2.06,-1.69,–
CC(O)(C#Cc1ccc2c(c1)N(c1nc(N)ncc1Cl)CC2)c1nccs1 (configuration not stated),–,-0.463,-0.647,-0.29 (inactive)
COc1cc2ncnc(Nc3cccc(Br)c3)c2cc1OC,–,0.586,0.428,0.281 (inactive)
Cn1cnc2c(F)c(Nc3ccc(Br)cc3F)c(C(=O)NOCCO)cc21,–,-0.742,-0.428,-0.612 (inactive)
CCN(CC)Cc1ccc2cc(COC(=O)Nc3ccc(C(=O)NO)cc3)ccc2c1,977 nM (active),-1.11,-1.29,–
C[C@H](NC(=O)[C@@H](O)c1cc(F)cc(F)c1)C(=O)N[C@@H]1C(=O)N(C)c2ccccc2-c2ccccc21,–,0.437,0.274,0.549 (inactive)
c1cc(N[C@@H]2CCNC2)nc(-c2cnc3ccc(-c4cn[nH]c4)cn23)c1,–,-0.698,-0.866,-1.39 (inactive)
CC(C)C[C@@H](C=O)NC(=O)[C@H](CC(C)C)NC(=O)[C@H](CC(C)C)NC(=O)OCc1ccccc1 (Cbz-Leu-Leu-Leu-aldehyde),–,-0.937,-0.457,-0.0586 (inactive)
COc1cc2c(cc1OC)[C@@H]1C(=O)c3ccc4c(c3O[C@@H]1CO2)C=CC(C)(C)O4,–,-1.79,-1.41,-0.868 (inactive)
Nc1ccc(C(=O)Nc2cccc(-c3nc(N4CCOCC4)c4oc5ncccc5c4n3)c2)cn1,–,-0.164,0.731,0.0788 (inactive)
CC(C)Oc1ccc(C(=O)N[C@H](CNC(=O)CN(C)C)Cc2ccc(-c3cn4cccc([C@H](C)O)c4n3)cc2)cc1Cl,–,-0.733,-1.18,-1.44 (inactive)
CC(N[C@H]1CCCC[C@H]1NC(=O)c1ccc(Cl)cc1)c1cccc2ccccc12 (some centres not stated),–,0.0458,0.472,0.148 (inactive)
O=C(O)c1ccc(Nc2ncc3c(n2)-c2ccc(Cl)cc2C(c2c(F)cccc2F)=NC3)cc1,–,0.311,-0.364,0.584 (inactive)
OCCNC1CCCc2c1[nH]c1ccc(-c3ccccc3)cc21 (configuration not stated),–,-0.384,0.0631,-0.486 (inactive)
COc1cc(C(=O)NC2CCN(C)CC2)ccc1Nc1ncc2c(n1)N(C1CCCC1)CCC(=O)N2C(C)C,–,0.079,-0.318,-0.77 (inactive)
CC(C)NC[C@@H](C(=O)N1CCN(c2ncnc3c2[C@H](C)C[C@H]3O)CC1)c1ccc(Cl)cc1,–,1.5,1.13,1.25 (inactive)
NC(=O)Nc1sc(-c2ccc(F)cc2)cc1C(N)=O,–,-1.13,-1.05,-1.29 (inactive)
COc1ccc(S(=O)(=O)Nc2cc(-c3c(O)ccc4ccccc34)c(O)c3ccccc23)cc1,–,0.417,0.118,0.502 (inactive)
COc1cc(C(C)C)c(Oc2cnc(NC(CO)CO)nc2N)cc1I,–,1.44,1.02,0.743 (inactive)
CC(=O)SCC(Cc1ccccc1)C(=O)NCC(=O)OCc1ccccc1 (configuration not stated),–,1.28,0.777,0.0229 (inactive)
Cc1cnc(NC(=O)Nc2cc(Br)c(C)cc2OC[C@@H]2CNCCO2)cn1,–,-0.193,-0.00574,-0.43 (inactive)
CC(C)n1cnc2c(NCCc3ccc(O)cc3)nc(-c3csc4ccccc34)nc21,–,0.415,0.466,0.419 (inactive)

SMILES,Potency,Z-AUC [1],Z-AUC (measured here: PEO4 Z-AUC),Z-AUC
NC(=NCCCCCCN=C(N)N=C(N)Nc1ccc(Cl)cc1)N=C(N)Nc1ccc(Cl)cc1,–,0.0732,-0.00855,0.994 (inactive)
O=[N+]([O-])c1cn2c(n1)OC[C@@H](OCc1ccc(OC(F)(F)F)cc1)C2,–,0.61,0.849,0.733 (inactive)
C=CC(=O)N1CCc2ccc(-n3c(=O)ccc4cnc5ccc(-c6cnn(C)c6)cc5c43)cc21,–,-0.285,-0.334,-0.366 (inactive)
Cc1ncc(-c2ccnc(Nc3ccc(S(C)(=O)=O)cc3)n2)n1C(C)C,–,-0.968,-1.44,-1.39 (inactive)
COc1cc(O)c2c(c1)C1OC1C[C@H](O)[C@H](O)C(=O)C=CC[C@H](C)OC2=O (some centres not stated),–,-0.101,-0.574,0.145 (inactive)
CC(C)[C@H](CO)Nc1nc(Nc2cccc(Cl)c2)c2ncn(C(C)C)c2n1,–,0.0457,0.284,0.56 (inactive)
O=C(O)CCCCCC(=O)NN=C1CCCC1,–,1.02,1.15,1.41 (inactive)
O=C(Nc1ccc(Oc2ccnc3[nH]ccc23)c(F)c1)c1cccn(-c2ccc(F)cc2)c1=O,–,0.598,0.646,-0.152 (inactive)
CN(C)c1ccc(C(=O)NCCCCCCC(=O)NO)cc1,–,-0.12,-0.674,-1.48 (inactive)
Oc1ccc([C@@H]2Oc3ccc(O)cc3[C@@H]3CCC[C@@H]32)cc1,–,-0.25,-0.0299,0.648 (inactive)
COc1ccc(Nc2nccc(NCCO)n2)cc1,–,0.748,0.763,1.22 (inactive)
COc1cc(CCc2cc(NC(=O)c3ccc(N4C[C@@H](C)N[C@@H](C)C4)cc3)n[nH]2)cc(OC)c1,–,-0.945,-0.842,-1.36 (inactive)
CC(C)c1cnn2c(NCc3ccccc3)cc(NCCCCCCN)nc12,–,1.33,1.15,1.27 (inactive)
Cn1cnc(=N)c2[nH]cnc21,–,0.768,0.897,1.05 (inactive)
Cc1cnc(Nc2ccc(N3CCN(C)CC3)cc2)nc1Nc1cccc(S(=O)(=O)NC(C)(C)C)c1,–,-0.236,-0.304,-0.289 (inactive)
c1ccc2c(Oc3nc(Nc4ccc(N5CCOCC5)cc4)c4ncn(C5CCCCC5)c4n3)cccc2c1,–,1.4,1.58,1.71 (inactive)
FC(F)(F)c1ccc(Nc2nc3ccc(Oc4ccnc(-c5ncc(C(F)(F)F)[nH]5)c4)cc3[nH]2)cc1,–,-0.706,-1.16,-0.52 (inactive)
CCOc1cc2c(c(F)c1OCC)C(=N)N(CC(=O)c1cc(N3CCOCC3)c(OC)c(C(C)(C)C)c1)C2,–,0.331,0.119,-0.189 (inactive)
CC1=C(C(=O)Nc2cc3cn[nH]c3cc2F)C(c2ccc(Cl)cc2F)N=C(c2ccnc(Cl)c2)N1 (configuration not stated),–,0.693,0.963,0.0424 (inactive)
O=C(O)CCCCC(CCSCc1ccccc1)SCc1ccccc1 (configuration not stated),–,1.63,1.32,1.05 (inactive)
COc1cc(C)c(Sc2cnc(NC(=O)c3ccc(CNC(C)C(C)(C)C)cc3)s2)cc1C(=O)N1CCN(C(C)=O)CC1 (configuration not stated),–,-0.233,-0.809,-0.0176 (inactive)
O=S(=O)(O)CCSSCCS(=O)(=O)O,–,0.123,0.876,-0.0996 (inactive)

SMILES,Potency,Z-AUC [1],Z-AUC (measured here: PEO4 Z-AUC),Z-AUC
c1cncc(CN2CCC(n3ncc4c(N5CCOCC5)nc(-c5ccc6[nH]ccc6c5)nc43)CC2)c1,–,-0.0764,-0.549,-0.587 (inactive)
CCOC(=O)C1=C(C)NC(=S)NC1c1cccc(O)c1 (configuration not stated),–,0.343,0.61,1.34 (inactive)
CN(C)CC(=O)N1CCC(c2ccc(NC(=O)c3ncc(C#N)[nH]3)c(C3=CCCCC3)c2)CC1,–,-0.797,-0.584,-1.11 (inactive)
CCCNS(=O)(=O)Nc1ncnc(OCCOc2ncc(Br)cn2)c1-c1ccc(Br)cc1,–,0.726,1.05,0.736 (inactive)
N#Cc1c(C2CCNCC2)cc(-c2c(O)cccc2OCC2CC2)nc1N,–,0.598,0.733,0.339 (inactive)
Cc1cc(C(=O)NOCCO)c(Nc2ccc(I)cc2F)n(C)c1=O,–,-1.14,-0.82,-0.774 (inactive)
NC(=O)N1CCC(CC(=O)N2CCC([C@H]3c4ncc(Br)cc4CCc4cc(Cl)cc(Br)c43)CC2)CC1,–,-0.883,-0.991,-0.923 (inactive)
C=Cc1c(C)c2cc3nc(cc4[nH]c(cc5nc(cc1[nH]2)C(C)=C5CCC(=O)O)c(CCC(=O)OC)c4C)[C@@]1(C)C3=CC=C(C(=O)OC)[C@H]1C(=O)OC,–,1.25,1.36,0.838 (inactive)
C[C@H](NC(=O)Cc1cc(F)cc(F)c1)C(=O)N[C@H](C(=O)OC(C)(C)C)c1ccccc1,–,-0.43,-0.265,-0.609 (inactive)
Cc1ccc(-n2[nH]c(C)c(N=Nc3cccc(-c4cccc(C(=O)O)c4)c3O)c2=O)cc1C,–,-0.314,0.208,-0.217 (inactive)
NC1=N[C@H]2[C@H](CS[C@H]2CCCCC(=O)O)N1,–,0.0828,0.00068,-0.195 (inactive)
O=c1c(O)c(-c2ccc(O)c(O)c2)oc2cc(O)ccc12,–,-0.105,0.0271,0.12 (inactive)
CC(C)(C)c1nc2c3cc[nH]c(=O)c3c3cc(F)ccc3c2[nH]1,–,0.604,0.212,-0.0239 (inactive)
COc1ccc(C[C@@H](C)[C@@H](C)Cc2ccc(OC)c(OC)c2)cc1OC,–,-0.135,0.0624,0.193 (inactive)
Cc1ccc2nc(NCCN)c3ncc(C)n3c2c1,–,0.537,1.09,0.876 (inactive)
COC(=O)C1C2CC3c4[nH]c5cc(OC)ccc5c4CCN3CC2CC(OC(=O)c2cc(OC)c(OC)c(OC)c2)C1OC (configuration not stated),–,0.441,0.416,1.42 (inactive)
C[C@](Cc1c[nH]c2ccccc12)(NC(=O)OC1C2CC3CC(C2)CC1C3)C(=O)NC[C@H](NC(=O)CCC(=O)O)c1ccccc1 (some centres not stated),–,-0.184,-0.0323,-0.246 (inactive)
CCCCCCCCc1ccc(CCC(N)(CO)CO)cc1,–,-0.111,0.091,-0.00924 (inactive)
CCCCOc1ccc(C(=O)Nc2ccc(F)cc2F)cc1,–,-0.847,-0.905,-0.387 (inactive)
CN(C)c1ccc2cc(C(=O)N[C@@H](CCCN=C(N)CCl)C(=O)NCc3ccccc3)ccc2c1,–,0.744,1.03,1.15 (inactive)
